Over roughly 33,000 sequences, “E-score (-0.5 to 0.5)” has its median near -0.013; the highest 2% begin near 0.3. The sample as a whole holds a higher share of the highest values than the screen did.
biological target: T1, Msn1 (UniProt P22148); test: PBM E-score (8-mer binding enrichment) (E-score (-0.5 to 0.5)); higher = stronger / more preferred TF binding; settings: protein concentration: 200 nM; construct: GST-full length
T1 sequence: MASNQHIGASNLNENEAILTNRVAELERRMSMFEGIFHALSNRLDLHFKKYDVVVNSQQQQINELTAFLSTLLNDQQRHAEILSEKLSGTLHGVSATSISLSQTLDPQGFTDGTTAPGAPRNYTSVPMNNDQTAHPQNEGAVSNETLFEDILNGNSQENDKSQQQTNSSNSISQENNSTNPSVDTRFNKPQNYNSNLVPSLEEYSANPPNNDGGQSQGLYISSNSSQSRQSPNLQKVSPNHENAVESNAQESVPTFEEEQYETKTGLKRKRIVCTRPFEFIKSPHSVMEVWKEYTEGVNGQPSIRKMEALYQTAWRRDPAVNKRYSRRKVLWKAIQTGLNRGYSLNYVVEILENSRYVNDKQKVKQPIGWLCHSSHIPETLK
Method: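 Universal 'all 10-mer' protein binding microarrays (Agilent AMADID 015681) probed with GST-tagged S. cerevisiae TFs (full-length or DBD) made by in vitro transcription/translation (PURExpress), about 100-200 nM. Bound TF was detected with fluorescent anti-GST. Each ungapped 8-mer (which stands for itself and its reverse complement) is scored by the PBM enrichment score (E-score), a modified Wilcoxon-Mann-Whitney statistic from -0.5 to +0.5, computed with the Universal PBM Analysis Suite. Scale: above 0.35 generally sequence-specific binding.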

Row | Sequence | PBM E-score
1 | GACCACCA | -0.246
2 | GTAGACGA | 0.115
3 | CACAGGAA | 0.0261
4 | AGCCTGTG | -0.221
5 | AATGCGGA | 0.114
6 | ACGAGTAT | -0.134
7 | GCCCAGAA | 0.0114
8 | TGGTCTAA | -0.0904
9 | ACGTGCTA | -0.167
10 | TGTGACAA | 0.377
11 | CAGAATGC | -0.094
12 | ACGACAAG | 0.0652
13 | CCTGACAA | 0.202
14 | GTACGAAA | 0.249
15 | CCGCTCTA | 0.0134
16 | CAGACATC | 0.246
17 | ACATGTGC | 0.0743
18 | ATCCCTGC | -0.24
19 | GATCGGCC | -0.0564
20 | TTAGAAAA | 0.109
21 | CTCTACGA | 0.0394
22 | GGGTCCAA | -0.104
23 | AGGTGCCC | -0.275
24 | GGTGACAC | -0.0303
25 | GTGATCTA | 0.00906

Row | Sequence | PBM E-score
26 | GCTCGAAA | -0.00351
27 | CAGACAAA | 0.451
28 | ACATGTCC | 0.48
29 | GGGACTGA | -0.182
30 | CGCAAACA | 0.143
31 | AGACTTGC | -0.136
32 | ATGTCCCA | 0.485
33 | AATCTACA | 0.058
34 | ACACGGAC | 0.32
35 | ATATTGCC | 0.0437
36 | CTTGTATC | 0.106
37 | AGATGTCG | 0.0151
38 | CTAGCCAA | 0.00535
39 | GCATATTA | 0.0109
40 | CTAAGACA | 0.302
41 | AACTTGAG | -0.212
42 | GAGTAGGA | -0.151
43 | AAACATAC | -0.0227
44 | ACAATACT | 0.325
45 | CGTATTGA | -0.0137
46 | GATTGTCC | 0.458
47 | AGGGTTTG | -0.0242
48 | AGACAGAA | 0.00949
49 | CAGGACGC | 0.00853
50 | AGTGTCCC | 0.375

Row | Sequence | PBM E-score
51 | AAGACACT | 0.163
52 | AGTACCAA | 0.175
53 | GTCAGGAA | 0.0369
54 | ATCAGACC | -0.192
55 | AGAAGAGC | -0.0669
56 | ATGTCCCG | 0.474
57 | GGGACAAC | 0.375
58 | ATTTAATG | 0.202
59 | AAATCTCC | -0.234
60 | ATCTTCCA | -0.148
61 | ATGTACAG | 0.185
62 | CCACCCAG | -0.0137
63 | GCTTTAGA | -0.0753
64 | GCGCTAGA | -0.116
65 | GCGTGTAC | 0.203
66 | TACGACAA | 0.352
67 | AGGTCCCC | -0.299
68 | CTCCAGTA | 0.057
69 | CCAAGGGC | -0.126
70 | TGGCGAAA | -0.095
71 | ATGTGTCC | 0.438
72 | AGCATGTG | -0.0619
73 | TACGGAGA | -0.0508
74 | GTAGCGCA | -0.107
75 | GACTCCCC | -0.207

Row | Sequence | PBM E-score
76 | CACATATA | 0.0314
77 | GTTGTCGA | 0.00891
78 | ATGCGTGA | 0.167
79 | TGTCTTAA | 0.375
80 | CGAGGTAG | -0.251
81 | ATATGTTG | 0.0727
82 | GAGGGACC | -0.268
83 | ACATATCA | 0.319
84 | GCAGGGAC | 0.163
85 | GTTTGTCA | 0.299
86 | ACATGTTG | 0.235
87 | GAGACAAA | 0.442
88 | CCTTGTCG | 0.0372
89 | GGACTTCA | 0.0504
90 | GCGGTCAC | -0.172
91 | CCTCCGGA | 0.102
92 | ACAAACGC | 0.172
93 | GACAGGAA | 0.323
94 | GCACCCAC | -0.091
95 | AGCTTTCC | -0.198
96 | AAGTCACA | 0.127
97 | CACTACCG | -0.181
98 | GCAAGAAA | 0.0128
99 | TGAGTGAA | -0.115
100 | AAGCGCCC | -0.264

Row | Sequence | PBM E-score
101 | ACAAATAC | 0.328
102 | AACAGCGT | 0.0185
103 | CTCACGGA | 0.0943
104 | CCCTAGTA | -0.0771
105 | GCATGTCC | 0.459
106 | AAAGATCC | -0.12
107 | AATGTCTG | 0.436
108 | ACATACTC | 0.0584
109 | ACATATCG | 0.231
110 | AATGTAAT | 0.193
111 | CGGATGTC | 0.348
112 | CACATCCC | -0.14
113 | ACATGTCA | 0.358
114 | AATATGTG | 0.181
115 | TATAATCA | 0.169
116 | GCGCAGAA | 0.0474
117 | AGGGGACA | 0.386
118 | ACATTGTA | 0.143
119 | CAGTCACG | -0.198
120 | GGAAAGAC | -0.0443
121 | ATGTCTTA | 0.423
122 | AGGTCCGA | 0.132
123 | CAAGACAA | 0.367
124 | CTGTCCTA | 0.346
125 | CACATGAA | 0.0613

Row | Sequence | PBM E-score
126 | AAAAAGTG | -0.0627
127 | ATGACAGA | 0.137
128 | GTGGACAA | 0.468
129 | AGTGGACA | 0.389
130 | CTACAATA | 0.0926
131 | AGATCGCT | -0.0127
132 | ACGATAGT | 0.0402
133 | CTATGACC | -0.0237
134 | ATATGAGA | 0.0596
135 | AACGAATA | -0.0354
136 | CAGTGCTC | -0.259
137 | CTCCTACA | -0.187
138 | ATGTCTGC | 0.286
139 | ATGGGTAA | 0.0578
140 | AGGTAATC | -0.139
141 | TCCTTAGA | 0.117
142 | ATCGTCTA | 0.0246
143 | CCAAATGC | -0.0167
144 | AGCTTAAT | -0.00074
145 | GTGTCCCA | 0.439
146 | AGGGAGGG | -0.283
147 | AACAAACA | 0.133
148 | GTTGACAA | 0.269
149 | ATGTACAA | 0.36
150 | CTGACACA | 0.0572

Row | Sequence | PBM E-score
151 | GAGCTCGC | -0.0509
152 | AATGACAC | 0.213
153 | AGACAAGA | 0.3
154 | CCGTGTCG | 0.00655
155 | ATGTACAT | 0.324
156 | CGTCCCTA | -0.0646
157 | ATAGGTAC | 0.199
158 | GTGGGAGA | -0.317
159 | CGGGCAGC | -0.122
160 | AATCTTGG | 0.0184
161 | ACAACGGG | 0.161
162 | ACGACACG | 0.206
163 | GCGTATCC | -0.037
164 | TGGACACA | 0.427
165 | CAAGACAG | 0.0634
166 | GTGGTACA | 0.13
167 | GAAGACAC | 0.181
168 | GACATTAC | 0.442
169 | ATGCTACC | -0.126
170 | ACGGGACT | 0.0899
171 | TAAGACGA | -0.00272
172 | CTGTCTTA | 0.181

From the supplement of paper PMC3334620
